# Screens: PubChem BioAssay, several laboratories
# NRP1-CendR mod – alters CendR peptide binding to human NRP-1. 0.85% of 360,000 active. AID 602438. O14786. inhibition, % at 25 µM. FAM-RPARPAR peptide binding to NRP-1, fluorescence polarization;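 active = inhibition or corrected inhibition above about 18%, plus a signal ratio from 0.5 to 1.5, limit read from the data, passing the limit was not always enough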
# RAD52 inh – blocks human RAD52 DNA annealing; recombinant RAD52 DNA annealing, FRET fluorescence; inhibition, % at 18.7 µM; 0.46% of 360,000 active;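 active = every replicate showing at least 50% inhibition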
# DNA FID counter – fluorescent intercalator displacement, NS3 helicase counter-screen; DNA fluorescent intercalator displacement, fluorescence; inhibition, % at 7.9 µM; 0.17% of 290,000 active; AID 1845; in the data active = inhibition above about 37%;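 note: higher means more ethidium bromide displaced from hairpin DNA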
# Glyco luc inh – N-linked glycosylation inhibition; D54 ERlucT glycosylation luciferase reporter, 24 h; percent of 100 nM tunicamycin response; reporter increase, % at 12.5 µM; 0.23% of 360,000 active;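 active = mean luciferase reporter signal, scaled so untreated is 0 and the glycosylation-blocking control 100, at or above a set limit in every replicate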;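 note: luciferase carries N-glycosylation sites so blocking glycosylation raises the light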
# RAD54 branch – RAD54 (human) branch migration inhibition; AID 602329; 0.14% of 360,000 active; RAD54 Holliday junction branch migration, FAM/BHQ fluorescence; inhibition, % at 10.4 µM; Q92698;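 active = mean normalized replicate activity at least 40 and at least half of replicates scoring 40 or more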;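 note: inhibitors cause a drop in the FAM fluorescence signal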
# Target sequence (Q92698 whole entry, looked up): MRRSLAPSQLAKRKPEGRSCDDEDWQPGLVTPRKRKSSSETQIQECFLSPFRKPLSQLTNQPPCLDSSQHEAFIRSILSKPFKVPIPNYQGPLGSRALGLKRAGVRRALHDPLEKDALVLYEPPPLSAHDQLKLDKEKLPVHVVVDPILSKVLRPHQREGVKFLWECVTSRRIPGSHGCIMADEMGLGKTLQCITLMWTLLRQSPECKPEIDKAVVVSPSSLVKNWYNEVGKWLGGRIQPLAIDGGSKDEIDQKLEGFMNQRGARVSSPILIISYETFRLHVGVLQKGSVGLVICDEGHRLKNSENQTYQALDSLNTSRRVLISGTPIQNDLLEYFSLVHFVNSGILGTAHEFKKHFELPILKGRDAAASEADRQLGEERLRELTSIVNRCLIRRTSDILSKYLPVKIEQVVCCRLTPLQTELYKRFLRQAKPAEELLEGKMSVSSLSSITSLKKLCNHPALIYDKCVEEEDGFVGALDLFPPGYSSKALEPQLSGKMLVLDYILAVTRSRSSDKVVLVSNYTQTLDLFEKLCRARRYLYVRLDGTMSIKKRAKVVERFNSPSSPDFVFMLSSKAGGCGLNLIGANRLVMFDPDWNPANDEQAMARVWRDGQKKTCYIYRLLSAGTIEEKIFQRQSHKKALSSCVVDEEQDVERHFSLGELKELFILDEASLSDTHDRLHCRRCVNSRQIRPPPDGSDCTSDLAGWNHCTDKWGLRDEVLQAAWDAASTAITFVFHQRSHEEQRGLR
# miR-122 sensor – blocks miR-122 activity in Huh7 sensor cells. Huh7 miR-122 Renilla luciferase sensor, 48 h; neutral wells = 0, positive control = 100. activation (reporter increase), % at 12.5 µM. 0.3% of 340,000 active;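 active = mean replicate activation score at least 90 and every replicate individually at or above 90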;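 note: higher luciferase means less miR-122 activity so hits act as miR-122 inhibitors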
# Hits are given with their value; . = inactive; / = no result shown; ! = a repeat was not active; [ ] = dose if it differs, or a comment. Shown are actives, neighbours in structure and some others; about 1.5% of the full set was active somewhere.
SMILES,NRP1-CendR mod,RAD52 inh,DNA FID counter,Glyco luc inh,RAD54 branch,miR-122 sensor
CCn1cc(S(=O)(=O)CC(=O)Nc2cccc(C)c2)c2ccccc21,.,.,/,.,.,.
O=c1c2cn[nH]c2nc(SCc2cc(=O)n3cc(Br)ccc3n2)n1-c1ccc(Br)cc1,32,.,.,.,/,/
C[C@H](CO)N1C[C@H](C)[C@@H](CN(C)Cc2ccccc2)Oc2ccc(NC(=O)CCCCCC(=O)Nc3ccccc3N)cc2C1=O,.,.,/,29,.,.
C[C@H]1CN([C@@H](C)CO)C(=O)c2cc(-c3cccnc3)cnc2O[C@@H]1CN(C)Cc1ccccc1,/,/,/,/,/,.
Cc1ccc(S(=O)(=O)N(C)C[C@@H]2Oc3c(NS(=O)(=O)c4cn(C)cn4)cccc3C(=O)N([C@H](C)CO)C[C@H]2C)cc1,/,/,/,/,/,.
O=C(c1ccc(F)cc1)C(CN1CCOCC1)c1ccccc1 (configuration not stated),27,.,.,.,.,.
Cc1noc(C)c1S(=O)(=O)Nc1ccc2c(c1)CC(=O)N([C@@H](C)CO)C[C@@H](C)[C@@H](CN(C)S(=O)(=O)c1cccs1)O2,/,.,/,/,.,.
CN1CCN(c2ccc(NC(=O)CSc3nnnn3-c3ccccc3Cl)cc2)CC1,.,.,37.5,.,.,.
C[C@@H]1CCCCO[C@@H](CN(C)Cc2ccc3c(c2)OCO3)[C@@H](C)CN([C@@H](C)CO)C(=O)c2cc(NC(=O)Nc3ccc4c(c3)OCO4)ccc2O1,/,54.7,/,/,.,.
CC(=O)NC(c1cccc(F)c1)c1nc(-c2cccc(C(F)(F)F)c2)cs1 (configuration not stated),25.3,.,/,.,.,.
Cc1ccc(-c2ccc(C(=O)NCc3ccccc3)o2)c2ccccc12,.,.,.,.,.,/
COc1ccc2c3c(n(C)c2c1)[C@H](CO)N(Cc1ccncc1)CC31CN(C(=O)C2CCC2)C1,/,.,/,/,/,/
Fc1cccc(-c2ccc(C3[C@@H]4CN(Cc5ccccc5F)C[C@H]3N4)cc2)c1 (some centres not stated),/,82.8!,/,/,/,/
C[C@H](O)C#Cc1ccc2c(c1)O[C@@H](CN(C)Cc1ccccc1)[C@H](C)CN([C@H](C)CO)S2(=O)=O,/,.,/,/,.,.
COc1ccc(N(CC(=O)Nc2cc(C)on2)S(=O)(=O)c2cc(C)ccc2C)cc1,.,/,.,.,.,232.0
COc1cccc(NC(=O)Nc2ccc3c(c2)C(=O)N(C)C[C@H](OC)[C@H](C)CN[C@@H](C)CO3)c1,/,.,/,/,.,.
C=C(C)Cn1c(SCC(=O)O)nnc1-c1ccccc1,28,.,.,.,.,.
Cc1cccc(NC(=O)c2cc(S(=O)(=O)c3ccccc3)ccc2Cl)c1,34.1,/,.,.,.,/
Cc1cc(NC(=O)COC(=O)c2cc(S(=O)(=O)N(C)C)ccc2Cl)no1,29,.,/,.,.,.
CC(C)(C)c1ccc(OCc2ccc(C(=O)Nc3cccnc3)o2)cc1,.,.,.,29,.,.
CCCCCn1c(=O)[nH]c2cc(C(=O)NCCN3CCC(C)CC3)ccc2c1=O,.,/,.,.,.,/
CCC(=O)N[C@@H]1CC[C@H](CC(=O)NCCN2CCCCC2)O[C@@H]1CO,/,.,/,/,.,.
C[C@H](CO)N1C[C@H](C)[C@H](CN(C)C(=O)Nc2ccc(F)cc2)Oc2c(NC(=O)C3CCCCC3)cccc2C1=O,/,.,/,/,.,.
C[C@H]1CCCCO[C@@H](CN(C)Cc2ccc(C(=O)O)cc2)[C@@H](C)CN([C@@H](C)CO)C(=O)c2cc(NC(=O)c3ccncc3)ccc2O1,/,106,/,/,.,.
O=C(C[C@H]1CC[C@@H]2[C@H](COC[C@@H](O)CN2C(=O)c2cnccn2)O1)NCc1ccc(F)cc1,/,.,/,/,.,.
SMILES,NRP1-CendR mod,RAD52 inh,DNA FID counter,Glyco luc inh,RAD54 branch,miR-122 sensor
C[C@@H]1CCCCO[C@@H](CN(C)Cc2ccccc2)[C@H](C)CN([C@H](C)CO)C(=O)c2cc(NC(=O)c3ccccc3)ccc2O1,/,/,/,/,.,.
CCC(=O)Nc1ccc2c(c1)C(=O)N(C)C[C@H](OC)[C@@H](C)CN(C(=O)Cc1ccccn1)[C@H](C)CO2,/,.,/,/,.,/
COc1ccc(-c2csc(C(NC(C)=O)c3ccc(F)c(F)c3)n2)cn1 (configuration not stated),.,.,/,.,.,.
Cc1ccc(NCCc2ccc(C)nc2)cc1,20,/,.,.,.,.
O=C(C[C@H]1CC[C@H]2[C@@H](COC[C@@H](O)CN2S(=O)(=O)c2ccccc2)O1)NCC1CCCCC1,/,.,/,/,.,.
C[C@H](CO)N1C[C@H](C)[C@H](CN(C)S(=O)(=O)c2ccccc2)OCc2cn(nn2)CCCC1=O,/,/,/,/,/,.
Cc1cc(S(=O)(=O)Nc2ccc3ccccc3c2)c(C)s1,.,.,.,.,.,540
COc1ccc(C2=C/C(=C\c3ccc(OC(C)=O)cc3)C(=O)O2)cc1,108,.,.,.,.,.
Cc1ccc(NNS(=O)(=O)c2ccc(C)cc2)cc1,28,/,.,.,.,.
Cc1c(C(=O)N2CCOCC2)c(S(=O)(=O)Nc2cccc(C#N)c2)c(C)n1C,22,.,.,.,.,.
CC(c1ccccc1)N1C(=O)c2ccc(C(=O)Nc3ccc(Br)cc3C(=O)O)cc2C1=O (configuration not stated),.,.,.,.,.,/
COc1ccc(NC(=O)COC(=O)[C@@H]2CCCN2C(=O)c2cccs2)cc1,28.8,/,.,.,.,.
O=C(Nc1ccc(S(=O)(=O)NCCc2ccccc2)cc1)c1ccco1,.,.,.,.,/,365
Cc1ccc(NC(=O)C(Cc2ccccc2)NC(=O)OCc2ccccc2)cc1C (configuration not stated),.,.,.,.,/,/
O=C(C1CCCCC1)N1CC2(C1)[C@@H](c1ccccc1)[C@@H](CO)N2Cc1nccs1,/,.,/,/,/,/
C[C@H](CO)N1C[C@H](C)[C@@H](CN(C)C(=O)NC2CCCC2)Oc2ncc(C#CC3CCCCC3)cc2C1=O,/,.,/,/,.,.
O=C(CSc1ccc([N+](=O)[O-])cc1)NCC1CCCCC1,26,.,.,.,.,/
CC(C)Cc1ccc(CN2CC[C@@H](NS(=O)(=O)c3ccccc3)C2)cc1,/,.,/,/,.,/
COc1ccc(NC(=O)Nc2ccc3c(c2)C(=O)N([C@@H](C)CO)C[C@@H](C)[C@H](CN(C)S(=O)(=O)c2ccc(OC)cc2)O3)cc1,/,.,/,/,.,.
CS(=O)(=O)c1cccc(C(=O)Nc2ccc(-c3nc4ccccc4[nH]3)cc2)c1,.,.,.,46,.,.
